Activity calls are given as the source filed them. The call rests on the fitted dose curve. Residues, ends and D or L forms follow the SMILES beside them. *: point of attachment. Cbz = O=C(OCc1ccccc1)*
Test: qHTS drug screen for cell cycle checkpoint inhibitors in PARPi-resistant BRCA-mutant ovarian cancer cell lines. (AID 1963452)
Settings: PEO1/OlaR viability, CellTiter-Glo luminescence, 96 h; for Z-AUC: stronger effect = lower value
In short: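 PEO1, PEO4 and PEO1/OlaR ovarian cancer cells, 600 per well, exposed 96 h at 37C to a dilution series. Viability read by CellTiter-Glo luminescence, normalized to DMSO and empty wells; activity summarized as Z-AUC.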

[1] = measured here: PEO1 parental Z-AUC
Potency means the concentration at half of the fitted maximal effect.

SMILES	Z-AUC	Z-AUC [1]	Z-AUC (measured here: PEO4 Z-AUC)	Potency
O=c1ccn([C@@H]2O[C@H](CO)[C@H](O)[C@@H]2F)c(=O)[nH]1	0.179 (inactive)	0.56	0.262	
CN1CCc2c(c3ccccc3n2Cc2ccc(C(=O)NO)cc2)C1	-0.848 (inactive)	-0.74	-1.03	
CN(C)CCN1C(=O)c2cccc3cc(N)cc(c23)C1=O	-0.488 (inactive)	-0.749	-0.88	
OCCNC1CCCc2c1[nH]c1ccc(-c3ccccc3)cc21 (stereo unspecified)	-0.486 (inactive)	-0.384	0.0631	
CCOc1cc2c(c(F)c1OCC)C(=N)N(CC(=O)c1cc(N3CCOCC3)c(OC)c(C(C)(C)C)c1)C2	-0.189 (inactive)	0.331	0.119	
O=C1CSC(=O)N1C(CCc1ccncc1)COc1ccc(-c2cccc([N+](=O)[O-])c2)cc1 (stereo unspecified)	0.623 (inactive)	-0.739	0.104	
CC(C)C[C@@H](C=O)NC(=O)[C@H](CC(C)C)NC(=O)[C@H](CC(C)C)NC(=O)OCc1ccccc1 (Cbz-Leu-Leu-Leu-aldehyde)	-0.0586 (inactive)	-0.937	-0.457	
O=c1c(O)c(-c2ccc(O)c(O)c2)oc2cc(O)ccc12	0.12 (inactive)	-0.105	0.0271	
Cc1cnc(Nc2ccc(N3CCN(C)CC3)cc2)nc1Nc1cccc(S(=O)(=O)NC(C)(C)C)c1	-0.289 (inactive)	-0.236	-0.304	
CCc1c(O)cc(O)c(C(=O)c2ccc(OCCN3CCOCC3)c(OC)c2)c1CC(=O)N(CCOC)CCOC	-0.361 (inactive)	-0.538	0.145	
C[C@H](NC(=O)[C@@H](O)c1cc(F)cc(F)c1)C(=O)N[C@@H]1C(=O)N(C)c2ccccc2-c2ccccc21	0.549 (inactive)	0.437	0.274	
O=C(Nc1cccc(Nc2ncc(Br)c(NCCc3cnc[nH]3)n2)c1)N1CCCC1	-0.432 (inactive)	-0.127	-0.522	
COc1ccc(C[C@@H](C)[C@@H](C)Cc2ccc(OC)c(OC)c2)cc1OC	0.193 (inactive)	-0.135	0.0624	
CN(C)c1ccc2cc(C(=O)N[C@@H](CCCN=C(N)CCl)C(=O)NCc3ccccc3)ccc2c1	1.15 (inactive)	0.744	1.03	
C#Cc1cccc(Nc2ncnc3cc(OCCOC)c(OCCO)cc23)c1	0.364 (inactive)	0.383	0.173	
C[N+](C)([O-])CCNc1ccc(NCC[N+](C)(C)[O-])c2c1C(=O)c1c(O)ccc(O)c1C2=O	0.909 (inactive)	-0.431	0.857	

SMILES	Z-AUC	Z-AUC [1]	Z-AUC (measured here: PEO4 Z-AUC)	Potency
C=Cc1c(C)c2cc3nc(cc4[nH]c(cc5nc(cc1[nH]2)C(C)=C5CCC(=O)O)c(CCC(=O)OC)c4C)[C@@]1(C)C3=CC=C(C(=O)OC)[C@H]1C(=O)OC	0.838 (inactive)	1.25	1.36	
CCc1nc(-c2cccc(C)c2)c(-c2ccnc(NC(=O)c3ccccc3)c2)s1	-0.209 (inactive)	0.57	0.812	
COc1cc(C[C@@H](CO)[C@H](CO)Cc2ccc(O)c(OC)c2)ccc1O	0.833 (inactive)	0.526	0.516	
CC(C)n1cnc2c(NCCc3ccc(O)cc3)nc(-c3csc4ccccc34)nc21	0.419 (inactive)	0.415	0.466	
FC(F)(F)c1ccc(Nc2nc3ccc(Oc4ccnc(-c5ncc(C(F)(F)F)[nH]5)c4)cc3[nH]2)cc1	-0.52 (inactive)	-0.706	-1.16	
CC(C)(C)c1nc2c3cc[nH]c(=O)c3c3cc(F)ccc3c2[nH]1	-0.0239 (inactive)	0.604	0.212	
CN(C)CC(=O)N1CCC(c2ccc(NC(=O)c3ncc(C#N)[nH]3)c(C3=CCCCC3)c2)CC1	-1.11 (inactive)	-0.797	-0.584	
C[C@@H]1C(=O)O[C@H]2CC34[C@H]5C[C@@H](C(C)(C)C)C36[C@H](OC(=O)[C@@H]6O)O[C@@]4(C(=O)O5)[C@]21O (stereo partly specified)	0.793 (inactive)	0.5	0.284	
O=[N+]([O-])c1cn2c(n1)OC[C@@H](OCc1ccc(OC(F)(F)F)cc1)C2	0.733 (inactive)	0.61	0.849	
Oc1ccc(-c2ccc(-c3cc(Nc4cccc(CNC5CC5)c4)n[nH]3)cc2)c(O)c1	-0.35 (inactive)	0.119	0.0871	
C[C@H](NC(=O)Cc1cc(F)cc(F)c1)C(=O)N[C@H](C(=O)OC(C)(C)C)c1ccccc1	-0.609 (inactive)	-0.43	-0.265	
NC(=O)c1cccc(-c2cccc(OC(=O)NC3CCCCC3)c2)c1	-0.0721 (inactive)	0.554	-0.318	
COc1cc2c(cc1OC)[C@@H]1C(=O)c3ccc4c(c3O[C@@H]1CO2)C=CC(C)(C)O4	-0.868 (inactive)	-1.79	-1.41	
CCN(CC)Cc1ccc2cc(COC(=O)Nc3ccc(C(=O)NO)cc3)ccc2c1		-1.11	-1.29	0.977 µM (active)
NC(=O)Nc1sc(-c2ccc(F)cc2)cc1C(N)=O	-1.29 (inactive)	-1.13	-1.05	
c1coc(CNc2ncnc3nc[nH]c23)c1	0.877 (inactive)	0.956	1.1	
